Compound activity: PubChem BioAssay, The Scripps Research Institute Molecular Screening Center
OPRM1-OPRD1 inv – mu-delta opioid heterodimer inverse agonism; P35372+P41143; cell-based MOR-DOR heterodimer luminescence; inhibition, % at 9.3 µM; 340,000 tested, 0.21% active; in the data active = inhibition above about 22%, passing the limit was not always enough;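 also: 0% = cells with DMSO and 100% = wells without cells with DMSO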
OPRM1-OPRD1 ag – OPRM1-OPRD1 heterodimerization agonism; AID 504326; cells, luminescence; activation, % at 9.3 µM; 340,000 tested, 0.3% active; P35372+P41143;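 also: 0% = vehicle-treated cells and 100% = reference agonist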
HTR5A ag ctr – HTR5A agonism, opioid heterodimer counter-screen. HTR5A agonist assay, luminescence, cell-based. 340,000 tested, 0.61% active. P47898. activation, % at 9.3 µM; in the data active = activation mostly above about 9.5%, no sharp cut-off; inactive = mostly below about 7.6%;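 also: 0% = cells with vehicle only and 100% = reference agonist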
Target sequence (P47898 whole entry, looked up): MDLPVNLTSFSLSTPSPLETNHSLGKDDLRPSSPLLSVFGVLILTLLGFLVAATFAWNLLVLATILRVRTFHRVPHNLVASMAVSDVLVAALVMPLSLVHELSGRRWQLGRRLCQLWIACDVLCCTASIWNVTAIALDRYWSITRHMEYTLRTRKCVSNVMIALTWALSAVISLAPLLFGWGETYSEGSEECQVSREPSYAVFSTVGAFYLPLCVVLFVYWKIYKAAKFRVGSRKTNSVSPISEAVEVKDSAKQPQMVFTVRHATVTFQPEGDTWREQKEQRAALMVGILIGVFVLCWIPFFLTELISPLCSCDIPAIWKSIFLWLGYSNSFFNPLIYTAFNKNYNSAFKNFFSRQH
HTR5A inv ag – inverse agonist of human HTR5A in OPRM1-OPRD1 counter-screen; P47898; inhibition, % at 9.3 µM; HTR5A cell line, luminescence, inverse agonism; 340,000 tested, 0.083% active; in the data active = inhibition mostly above about 23%, no sharp cut-off; inactive = mostly below about 18%;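 also: 0% = cells with DMSO and 100% = no-cell wells with DMSO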
OPRM1-D1 ag cf – OPRM1-OPRD1 heterodimer agonism, confirmation; shares compounds with OPRM1-OPRD1 ag; 830 tested, 45% active; activation, % at 9.3 µM; cells, MOR-DOR heterodimerization, luminescence complementation;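 also: 0% = vehicle-treated cells and 100% = reference agonist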
HTR5A ag counter – activates human HTR5A in OPRM1-OPRD1 agonist counter-screen | shares compounds with OPRM1-OPRD1 ag | HTR5A agonist counterscreen, cell luminescence | 830 tested, 8% active | activation, % at 9.3 µM; in the data active = activation above about 17%;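 also: 0% = vehicle-treated cells and 100% = reference agonist response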
The depositor's hits bear a star; i = inactive. In the library only some 1.1% were active in any assay of this set; here they are far more common. Rule as the data show it, unless noted: active = activation above about 18%; inactive = the rest.

SMILES | OPRM1-OPRD1 inv | OPRM1-OPRD1 ag | HTR5A ag ctr | HTR5A inv ag | others
COc1cc2nc(CN3CC=C(c4ccccc4)CC3)[nH]c(=O)c2cc1OC | 15 | -3 | 2 | -6
Cc1cccc(CCNCc2cc3ccc(C)cc3[nH]c2=O)c1 | 5 | -1 | 12* | -43
C[C@@H]1O[C@@H](O[C@H]2C[C@@H](O)[C@]3(CO)[C@H]4[C@H](O)C[C@]5(C)[C@@H](C6COC(=O)C6)CC[C@]5(O)[C@@H]4CC[C@]3(O)C2)[C@H](O)[C@H](O)[C@H]1O (some centres undefined) | -404 | 73* | 27 | -81
COc1cc(/C=C(/C)[N+](=O)[O-])ccc1OCc1ccccc1Cl | 13 | -2 | -4 | 12
C1CCC(NC2CCCCC2)CC1 | 17 | -3 | -2 | 8
COc1ccc(-n2c(/C=C/c3ccc(O)cc3)nc3ccccc3c2=O)cc1 | -5 | 1 | 10.0* | -38
CCN1CCN(C(=O)COc2ccc(S(=O)(=O)N3CCOCC3)cc2C)CC1 | 16 | -3 | 4 | -11
c1ccc(C2(N3CCCCC3)CCCCC2)cc1 | i | 374* | -8 | 18 | OPRM1-D1 ag cf=346*;HTR5A ag counter=-2
O=C1C2CCCN2C(c2cccs2)N1c1ccccn1 (centres undefined) | 14 | -2 | 7 | -18
C[C@@H]1O[C@@H](O[C@@H]2C=C3CC[C@@H]4C(CC[C@]5(C)[C@@H](c6ccc(=O)oc6)CC[C@]45O)[C@@]3(C)CC2)[C@H](O)[C@H](O)[C@H]1O (some centres undefined) | -393 | 68* | 22* | -65
NCCc1c[nH]c2ccccc12 | -11 | 2 | 50* | -7
S=c1[nH]c2ccccc2[nH]1 | 16 | -3 | 10* | -29
CC(=O)C1CCC2(O)C3CCC4=CC(=O)CCC4(C)C3CCC12C (centres undefined) | 19 | -4 | -2 | 9
CC1[C@H]2Cc3ccc(O)cc3[C@]1(C)CCN2CCc1ccccc1 (some centres undefined) | i | 339* | -8 | 19 | OPRM1-D1 ag cf=315*;HTR5A ag counter=0
COC(=O)C1=CO[C@@H](C)[C@@H]2CN(CCc3c[nH]c4ccccc34)CC[C@H]12 | i | 92* | -8 | -13 | OPRM1-D1 ag cf=123*;HTR5A ag counter=1
CC(=O)NCCc1c[nH]c2ccccc12 | -1 | 0 | 0 | 9
CN(C)C1(CNC(=O)Nc2ccc(Cl)c(Cl)c2)CCCCC1 | -358 | 67* | 7 | -19 | OPRM1-D1 ag cf=-1;HTR5A ag counter=-4
O=C(O)C1CN2CCC1CC2 (centres undefined) | 11 | -2 | -3 | -16
c1coc(CNCCc2c[nH]c3ccccc23)c1 | 9 | -2 | 13* | -50
CCN1/C(=C\C=C\C2=[N+](CC)c3ccccc3C2(C)C)C(C)(C)c2ccccc21 | -53 | 8 | -11 | 38*
Cc1ccc(-n2c(O)c(C=NCCN3CCNCC3)c(=O)[nH]c2=S)cc1 | 5 | -1 | -1 | 2
O=c1c2ccccc2nc(/C=C/c2ccc(O)cc2)n1-c1cccc(O)c1 | 12 | -2 | 9.8* | -25
Clc1ccc(COC(Cn2ccnc2)c2ccc(Cl)cc2Cl)c(Cl)c1 (centres undefined) | -53 | 10 | 0 | -24
COC(=O)C1=COC(C)C2CN3CCC4(C(=O)Nc5ccccc54)C3CC12 (centres undefined) | 4 | -1 | 1 | 21
COc1ccc(C(=O)N/N=C/C23CC[C@@H](O)CC2(O)CC[C@@H]2[C@@H]3CCC3(C)C(C4=CC(=O)OC4)CCC23O)cc1 (some centres undefined) | -169 | 34* | 30* | 19
SMILES | OPRM1-OPRD1 inv | OPRM1-OPRD1 ag | HTR5A ag ctr | HTR5A inv ag | others
O=c1c2ccccc2nc(-c2ccccc2Cl)n1-c1cccc(O)c1 | 5 | -1 | -2 | 9
C#CC1(O)CCC2C3CCC4=CC(=O)CCC4=C3C=CC21C (centres undefined) | 2 | 0 | 11* | -43
Cc1ccc(C(=O)Nc2ccc(Cl)cc2C(=O)c2ccccc2)cc1 | -43 | 7 | 11* | -39
CCOc1cccc(CNCCc2c(C)[nH]c3ccc(OC(F)(F)F)cc23)c1O | -111 | 20* | 16* | -63
N#Cc1cc2c(nc1SCC(=O)Nc1cc(Cl)ccc1Cl)C1CCN2CC1 | 3 | -1 | 0 | -1
O=c1c2ccccc2nc(/C=C/c2ccc(O)cc2)n1-c1ccc(O)cc1 | -12 | 3 | -3 | 11
Cc1cc(N2CCN(C)CC2)nc2ccccc12 | 1 | 0 | 9.1* | -34
N#Cc1cc2c(nc1SCC(=O)Nc1ccc(Cl)cc1)C1CCN2CC1 | -4 | 1 | 12* | -2
CC(=O)OC1CC[C@]2(C#N)[C@H]3CC[C@]4(C)[C@H](C5C=CC(=O)O5)CCC4(O)C3CCC2(O)C1 (some centres undefined) | -246 | 51* | 19* | -69 | OPRM1-D1 ag cf=18;HTR5A ag counter=21*
CC(=O)c1cn(CC(=O)NCCc2c[nH]c3ccccc23)c2ccccc12 | -4 | 1 | 5 | -18
CN(C)c1ccc(C(=O)N/N=C/C23CC[C@@H](O)CC2(O)CC[C@@H]2[C@@H]3CCC3(C)C(C4=CC(=O)OC4)CCC23O)cc1 (some centres undefined) | -301 | 59* | 35* | 6
COc1ccc(CC(C)NCCC(c2ccccc2)c2ccccc2)cc1 (centres undefined) | -31 | 6 | 4 | -15
COc1cc2c(cc1OC)C1C(=O)c3ccc4c(c3OC1CO2)CC(C(C)C)O4 (centres undefined) | -27 | 6 | 0 | -1
CC1CCN(CC#CCOc2ccc(Cl)cc2)CC1 | -5 | 1 | 2 | -6
C#CC1(O)C=CC2C3CCC4=CC(=O)CCC4C3CCC21CC (centres undefined) | -3 | 1 | -3 | 10
CC(=O)OC1CC(OC2C(O)CC(OC3C(O)CC(OC4CCC5(C)C(CCC6C5CCC5(C)C(C7=CC(=O)OC7)CCC65O)C4)OC3C)OC2C)OC(C)C1OC1OC(CO)C(O)C(O)C1O (centres undefined) | -349 | 68* | 37* | -146
Cc1cc(C)cc(N2C(=O)NC(=O)/C(=C\c3cccn3-c3ccccc3)C2=O)c1 | -7 | 1 | 12 | -23
Cc1ccc2[nH]c(C)c(CCNCc3ccco3)c2c1 | -2 | 0 | -1 | 5
CC(C)c1ccc(-n2c(O)c(C=NCCN3CCNCC3)c(=O)[nH]c2=S)cc1 | -4 | 1 | 10* | -39
Cc1cc(C)cc(N2C(=O)NC(=O)/C(=C\c3cccn3-c3ccc(Cl)cc3)C2=O)c1 | -7 | 1 | 14* | -51
CN(C)c1cc[n+](CC(O)C[n+]2ccc(N(C)C)cc2)cc1 | 6 | -1 | -6 | 3
Cc1cc(NC(=O)CCl)nn1C | -469 | 91* | 6 | -18 | OPRM1-D1 ag cf=1;HTR5A ag counter=2
